# High-throughput results from PubChem BioAssay.
# HT1080NT lethal: kills 2HG-producing HT-1080-NT fibrosarcoma cells | HT-1080-NT fibrosarcoma viability, CellTiter-Glo ATP luminescence, 48 h | Potency, µM (top dose mostly 46.1 µM), for inactives: at the highest dose activity, negative = less viability, most hits filed as cytotoxic | 360,000 tested, 1.6% active | AID 686970;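 note: NT is the 2HG producing partner of a matched IDH1 knockdown line; 0% = DMSO-treated cells and -100% = media-only wells without cells; nearly all actives have a fitted effect of over 55% in size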
#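 HT-1080-NT fibrosarcoma cells (2HG-overproducing), 750 cells/well in RPMI with 5% FBS, dosed after 2 h and incubated 48 h at 37C. CellTiter-Glo luminescence normalized to DMSO and no-cell wells; concentration-response curves fitted and classed.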
# MCF10A rereplic: induces DNA re-replication in MCF 10a normal breast cells; MCF 10A DNA re-replication, Hoechst nuclear intensity, 48 h; Potency, µM (titrated, usually from 46.1 µM), for the others: at the highest dose activity, positive = re-replication, usual class: activators; 350,000 tested, 2.9% active; AID 624296; note: % of control where 0% means no effect; nearly all actives have a fitted effect of over 50% in size
# KB-V1 MDR tox: kills drug-selected multidrug resistant KB-V1 cells. KB-V1 MDR cells viability, CellTiter-Glo, 72 h. Potency, µM (doses to about 46.1 µM), hits mostly cytotoxic. 400,000 tested, 3.4% active. AID 1347076; note: % is set by controls: 0 for no effect and ±100 for the full control effect; nearly all actives have a fitted effect of over 60% in size
#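 Luminescent ATP read-out (CellTiter-Glo, 10 min) measures survival of drug-selected KB-V1 MDR cells after 72 h, 37 degrees C compound exposure. Medium: phenol-red-free DMEM, 10% FBS. Values from fitted concentration-response curves.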
# SW480 rerep: induces DNA re-replication in SW480 colon adenocarcinoma cells; SW480 DNA re-replication, Hoechst DNA content imaging, 48 h; Potency, µM (series often up to 46.1 µM), for the others: top-dose re-replication activation, usual class: activators; 340,000 tested, 1.8% active; note: % of control where 0% means no effect; nearly all actives have a fitted effect of over 55% in size
#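 Image-based read-out: total Hoechst fluorescence of nuclei (405 nm excitation, 500-530 nm emission), with hits raising the fraction of high-intensity nuclei. SW480 colon cells incubated 48 hr with compounds at 37 C.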
# KB-3-1 cytotox: KB-3-1 parental cell cytotoxicity. 400,000 tested, 1.4% active. Potency, µM (highest dose often 46.1 µM), actives largely listed as cytotoxic. KB-3-1 viability, CellTiter-Glo ATP luminescence, 72 h. AID 1347075; note: % is set by controls: 0 for no effect and ±100 for the full control effect; nearly all actives have a fitted effect of over 60% in size
#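 KB-3-1 cells, DMEM (no phenol red) + 10% FBS; compound by pin transfer, 72 h, 37 °C. Readout: CellTiter-Glo luminescence after 10 min. Data normalized, curve-fitted.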
# HT1080 IDH1KD tx: kills HT-1080 cells with IDH1 knockdown; HT-1080 IDH1 knockdown viability, ATP luminescence, 48 h; Potency, µM (series often up to 46.1 µM), inactives show at the top dose activity, negative = toxicity, hits mostly cytotoxic; 360,000 tested, 2% active;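 note: 0% = DMSO wells and -100% = cell-free medium wells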
#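 Cytotoxicity counter-line: IDH1KD HT-1080, 48 h, CellTiter-Glo. Curves classed by r2, magnitude and activity.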
# Active calls of the source: *; i = inactive; ? = inconclusive; · = no result shown; [ ] = dose if it differs, or a comment. This is a sample that favours compounds with a hit; in the whole collection about 7.9% have one here. Calls come from the whole dose curve; as a rule, active = well fitted curve in the direction sought with a large enough effect; inconclusive = small, poorly fitted or top-dose-only effect, or another doubt; inactive = no such curve, though single readings can be large; an effect the other way counts as inactive or inconclusive. Potency is the fitted concentration of half-maximal effect.
SMILES,HT1080NT lethal,MCF10A rereplic,KB-V1 MDR tox,SW480 rerep,KB-3-1 cytotox,HT1080 IDH1KD tx
CC(OC(=O)c1cc(S(=O)(=O)N2CCOCC2)ccc1F)C(=O)NC1CCCC1 (centres undefined),-1%,1%,?,-7%,i,3%
c1cc(CNc2ccc3c(c2)OCO3)ccn1,8%,19%,i,-6%,i,5%
CCOC(=O)C(CCc1ccccc1)NC1CCc2ccccc2N(CC(=O)O)C1=O (centres undefined),·,30µM*,·,27µM*,·,·
COc1ccc(C2CC(=O)c3c([nH]c(C(=O)OC(C)C)c3C)C2)cc1OC (centres undefined),0%,1%,2.6µM*,-85%,i,0%
c1ccc(-n2nnnc2Sc2ncnc3sc4c(c23)CCCC4)cc1,7%,21µM*,i,?,i,-1%
O=C1[C@H]2CCC=C[C@H]2[C@H](c2cccc(Br)c2)N1Cc1ccccc1,-13%,?,i,?,i,-9%
CC(C)OCC(O)Cn1c(N2CCCC2)nc2c1c(=O)n(C)c(=O)n2C (centres undefined),11%,0%,i,-5%,i,10%
Cc1nc(Sc2nnnn2C2CC2)c2c(-c3ccccc3)csc2n1,·,·,i,·,?,·
CC(C)(C)c1ccc(C(=O)NNC(=S)NC(=O)c2cccnc2)cc1,?,9%,?,15µM*,?,?
CC(=O)c1cccc(-c2ccnc3c2CC(C(=O)NCc2ccccc2)O3)c1 (centres undefined),?,·,i,·,?,?
COc1ccc(C(CNC(=O)CCNS(=O)(=O)c2ccc(C)cc2)N2CCOCC2)cc1 (centres undefined),16%,12%,i,5.2µM*,i,5%
NS(=O)(=O)c1ccc(NC(=O)Nc2ccc(C(F)(F)F)cc2)cc1,?,?,i,28%,i,21µM*
COc1ccc(-c2cc(C)no2)cc1S(=O)(=O)NCCCN(C)Cc1ccccc1,-23%,6%,i,-4%,i,-18%
CCCCN(C)C(=O)c1nc2ccccn2c1CNCCCn1ncc2ccccc21,-2%,19%,i,-18%,i,-9%
C=CCNC(=O)c1ccc(CN(c2ccc(OCC)cc2)S(=O)(=O)c2ccc(C)cc2)cc1,?,26µM*,i,?,?,?
CCc1nc2c(OCc3ccc(Cl)cc3)cccn2c1N(C=O)Cc1ccccc1,23µM*,·,i,·,?,?
CC(C)c1nnc(NC(=O)CCC(=O)N2CCN(Cc3ccc(F)cc3)CC2)s1,8%,2%,i,-6%,i,-1%
CCOC(=O)c1cnc2c(Cl)c(Cl)ccc2c1N1CCN(C)CC1,15µM*,18%,?,-1%,i,16µM*
C=C1C(=O)O[C@H]2[C@H]1[C@@H](O)CC(=C)[C@@H]1CC(=O)[C@@H](C)[C@H]21,?,12µM*,i,4.6µM*,i,?
COc1ccc(/C=N/NC(=O)c2cccnc2)cc1COc1ccc([N+](=O)[O-])c(C)c1,2.6µM*,2.1µM*,?,12µM*,6.5µM*,2.1µM*
CCCCCCCCCC[n+]1ccc(/C=C/c2c(C)[nH]c3ccccc23)cc1,·,·,?,·,1.3µM*,·
Cn1c(=N)c(S(=O)(=O)c2ccc(F)cc2)cc2c(=O)n3ccccc3nc21,7%,28%,i,?,i,9%
CCc1ccc(-c2nc(C(N)=O)c3[nH]c(=O)n(-c4ccccc4OC)c3n2)cc1,?,?,i,9.2µM*,i,?
O=C(/C=C/Nc1ccc(Oc2ccccc2Cl)cc1)c1ccco1,?,?,?,?,21µM*,?
Cc1cc(C)nc(SCC(=O)c2ccc3c(c2)OCCO3)n1,-3%,15µM*,?,0%,i,0%
SMILES,HT1080NT lethal,MCF10A rereplic,KB-V1 MDR tox,SW480 rerep,KB-3-1 cytotox,HT1080 IDH1KD tx
CCN(c1ccccc1)S(=O)(=O)c1ccc(OC)c(NC(=O)CNC)c1,-27%,8.2µM*,?,29%,?,-3%
COCc1c(C(=O)N/N=C\c2ccccn2)nnn1-c1nonc1N,-3%,-2%,i,-6%,i,-9%
Cc1ccc2c(=O)cc(C(=O)NC3CCS(=O)(=O)C3)oc2c1 (centres undefined),-2%,-2%,i,-8%,i,10%
Cc1ccc(S(=O)(=O)N2CCCCC2)cc1NC(=O)CCOc1ccccc1,2%,6%,?,10%,i,-2%
CCCn1c(=N)n(CC(=O)c2ccc(Cl)cc2)c2ccccc21,?,?,?,14%,?,?
CSc1nnc(CSCc2ccc(Cl)cc2Cl)n1-c1ccccc1,0%,11µM*,?,19%,i,?
COc1ccc(CCNC(=O)Cn2c(C)c3cnn(-c4ccccc4)c(=O)c3c2C)cc1OC,·,·,i,·,i,·
CN(Cc1cn(C)nc1-c1ccc(Oc2ccccc2)cc1)CC1COCCO1 (centres undefined),5%,10%,i,-1%,i,-3%
COc1cc(C)ccc1S(=O)(=O)N1CCN(C23CC4CC(CC(C4)C2)C3)CC1,5%,?,13µM*,2%,i,6%
COc1ccc(C(=O)NCCn2cc(SCC(=O)NCC3CCCO3)c3ccccc32)cc1 (centres undefined),-2%,?,i,10%,i,-1%
O=C(Nc1ccncc1)c1cc(S(=O)(=O)N2CCN(c3ccccc3)CC2)ccc1Cl,-2%,10%,i,0%,i,-13%
CCOC(=O)c1sc(Nc2nc(C)cc(C)n2)nc1C,-5%,?,9.2µM*,?,?,1%
CC(C)n1c(S(=O)(=O)O)nc2ccccc21,5%,11%,i,-3%,i,?
COc1ccccc1NS(=O)(=O)c1ccc(NC(=O)c2nc3ncccn3n2)cc1,11%,?,i,-4%,i,5%
CCN(CC)S(=O)(=O)c1cnccc1N1CCN(c2cccc(Cl)c2)CC1,-10%,?,i,-39%,10µM*,-20%
CCCCOC(=O)c1cc(=O)[nH]c2ccc(C)cc12,1%,-6%,18µM*,5%,15µM*,-3%
